Laboratory results: PubChem BioAssay (NCATS)
Results filed as inconclusive are left out. Where a call stands in place of a potency, no number is given. The source made the active and inactive calls. Calls follow the shape of the dose curve; as a rule, active = well fitted inhibition curve with a large enough effect; inconclusive = small, poorly fitted or top-dose-only effect; inactive = flat fitted curve, though single readings scatter. Peptide text beside a SMILES is read from it.
Potency is read from the fitted curve at half-maximal effect.

These molecules were tested on CP335 (assay: qHTS profiling for inhibitors of Plasmodium falciparum proliferation (AID 504749; also: nearly all actives have a fitted effect of over 60% in size)). Conditions: P. falciparum in erythrocytes, SYBR Green DNA, 72 h; series mostly up to 12.8 µM.
Outline: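 P. falciparum-infected erythrocytes (0.3% parasitemia, 2.5% hematocrit final) were exposed to compounds for 72 h at 37 C in 5% CO2, then lysed with SYBR Green buffer overnight at room temperature; parasite DNA fluorescence was normalized to artemisinin and DMSO controls.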
In the case of `CCC(C)C(=O)OC1CCC=C2C=CC(C)C(CCC3CC(O)CC(=O)O3)[C@@H]21` (some centres not stated), the Potency is reported as “inactive”. In the case of `C[C@]1(c2ccccc2)OC(C(=O)O)=CC1=O`, the Potency is reported as “inactive”. With `OCC1OC([S-])[C@H](O)C(O)C1O.[Au+]` (some centres not stated) the Potency was “inactive”. With `COC(=O)N/N=C/C1=C[N+](=O)c2ccccc2[N+]1=O` the Potency was “inactive”. For `CN1CC(=O)N=C1N`, the Potency was “inactive”. For `CNC1CC(N)[C@H](O)[C@@H](O[C@@H]2OC(CO)C3OC4(OC(C(N)CO)C(O)C(O)C4O)O[C@@H]3[C@H]2O)C1O` (some centres not stated), the Potency was “inactive”. With `COC1C=CO[C@@]2(C)Oc3c(C)c(O)c4c(O)c(c(C=NN5CCN(C)CC5)c(O)c4c3C2=O)NC(=O)/C(C)=C\C=CC(C)C(O)[C@@H](C)C(O)C(C)[C@H](OC(C)=O)C1C` (some centres not stated) the Potency was 953 nM (active). In the case of `CC(=O)N[C@@H]1C(O)OC(CO)C(O)C1O` (some centres not stated), the Potency is reported as “inactive”. With `CCC(CCC(C)C1CCC2C3CC=C4CC(O)CC[C@@]4(C)C3CC[C@@]12C)C(C)C` (some centres not stated) the Potency was “inactive”. In the case of `O=C1OC(CO)C(O)C(O)C1O` (configuration not stated), the Potency is reported as “inactive”. With `COc1ccc(CC(N)C(=O)NC2C(CO)OC(n3cnc4c(N(C)C)ncnc43)C2O)cc1` (configuration not stated) the Potency was 757 nM (active). With `CCCC(=O)O[C@]1(C(=O)CO)CCC2[C@@H]3CCC4=CC(=O)CC[C@]4(C)C3C(O)C[C@]21C` (some centres not stated) the Potency was “inactive”. `COC(=O)C(Cc1ccccc1)NC(=O)C(N)CC(=O)O` (stereo not drawn) (H-Asp-Phe-OMe; configuration not given here) was tested, and the Potency was “inactive”. With `CC[C@@]12CCCN3CCc4c(n(c5ccccc45)[C@](O)(C(=O)OC)C1)C32` (some centres not stated) the Potency was “inactive”. In the case of `CC1(C)SC2C(N3C(=O)C(c4ccccc4)NC3(C)C)C(=O)N2C1C(=O)O` (configuration not stated), the Potency is reported as “inactive”. In the case of `CC1CCC(C(C)C)C(=O)C1` (configuration not stated), the Potency is reported as “inactive”. In the case of `CC(=O)N[C@H](CC(C)C)C(=O)O`, the Potency is reported as “inactive”. With `CC(C)C1CCC(C(=O)NC(Cc2ccccc2)C(=O)O)CC1` (configuration not stated) the Potency was “inactive”. In the case of `COc1ccc2cc(C(C)CO)ccc2c1` (configuration not stated), the Potency is reported as “inactive”. `COc1ccc2cc1Oc1ccc(cc1)CC1c3c(cc4c(c3Oc3cc5c(cc3OC)CCN(C)C5C2)OCO4)CCN1C` (configuration not stated) was tested, and the Potency was 6010 nM (active). With `CNC1C(OC2C(O[C@@H]3C(O)C(O)[C@@H](N=C(N)N)C(O)C3N=C(N)N)OC(C)[C@@]2(O)CO)OC(CO)C(O)C1O` (some centres not stated) the Potency was “inactive”. With `CC1C2CCC3C4CC=C5CC(N(C)C)CC[C@@]5(C)C4CC[C@@]32CN1C` (some centres not stated) the Potency was “inactive”. In the case of `C[C@]12C=CC(=O)C=C1CCC1C2C(O)C[C@]2(C)C1CC[C@]2(O)C(=O)CO` (some centres not stated), the Potency is reported as “inactive”. With `COc1ccc2c(c1)N(C[C@@H](C)CN(C)C)c1ccccc1S2` the Potency was “inactive”. In the case of `CCOC(=O)C1=CC(OC(CC)CC)C(NC(C)=O)C(N)C1` (configuration not stated), the Potency is reported as “inactive”. For `CN(C)CCc1c[nH]c2ccc(CC3COC(=O)N3)cc12` (configuration not stated), the Potency was “inactive”. With `NCC1CCC(N)C(O[C@@H]2C(O)[C@H](O[C@H]3OC(CO)C(O)C(N)C3O)[C@@H](N)C[C@H]2N)O1` (some centres not stated) the Potency was “inactive”. For `OCC1O[C@H](OC2C(CO)O[C@@](O)(CO)C2O)C(O)C(O)C1O` (some centres not stated), the Potency was “inactive”. `CC1(C)OC2CO[C@]3(COS(N)(=O)=O)OC(C)(C)OC3C2O1` (some centres not stated) was tested, and the Potency was “inactive”. For `CC(=O)OC1CCC2C3CCc4cc(O)ccc4C3CCC12C` (configuration not stated), the Potency was “inactive”. In the case of `CN(C)CCCOC1C(C(O)CO)OC2OC(C)(C)O[C@@H]21` (some centres not stated), the Potency is reported as “inactive”. For `COc1cc(C2c3cc4c(cc3C(O[C@@H]3OC5COC(c6cccs6)OC5C(O)C3O)C3COC(=O)C23)OCO4)cc(OC)c1O` (some centres not stated), the Potency was 1690 nM (active).
